Measurements published in PubChem BioAssay (NCI).
This is part of a sample that, as a whole, favours compounds with a hit. Of some 83,000 tested, about 20% had one in any assay.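 Interpretation: 100, growth as untreated; towards 0, rising growth inhibition; 0, no net growth; 0 to -100, cell death. Compounds scoring below 10 were considered active.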 Calls of active or inactive are those of the source.

Columns and labels:
Experiment in all cases: NCI-60 one-dose screen, 48 h (100 = growth as untreated, 0 = no growth, -100 = all killed)
[1] = tested on: HT29 colon; conditions: 10 µM unless noted
[2] = tested on: SNB-75 CNS; conditions: 10 µM unless noted
[3] = tested on: U251 CNS; conditions: 10 µM unless noted
[4] = tested on: PC-3 prostate; conditions: 10 µM unless noted
[5] = tested on: SK-MEL-5 melanoma; conditions: 10 µM unless noted
[6] = tested on: UACC-62 melanoma; conditions: 10 µM unless noted
[7] = tested on: LOX IMVI melanoma; conditions: 10 µM unless noted
[8] = tested on: SK-MEL-28 melanoma; conditions: 10 µM
[9] = tested on: SK-MEL-2 melanoma; conditions: 10 µM unless noted
[10] = tested on: EKVX NSCLC; conditions: 10 µM unless noted
[11] = tested on: SN12C renal; conditions: 10 µM unless noted
[12] = tested on: UO-31 renal; conditions: 10 µM unless noted
[13] = tested on: ACHN renal; conditions: 10 µM unless noted
[14] = tested on: CAKI-1 renal; conditions: 10 µM unless noted
[15] = tested on: A498 renal; conditions: 10 µM unless noted
[16] = tested on: CCRF-CEM leukemia; conditions: 10 µM unless noted
[17] = tested on: MOLT-4 leukemia; conditions: 10 µM unless noted
[18] = tested on: SR leukemia; conditions: 10 µM unless noted
[19] = tested on: TK-10 renal; conditions: 10 µM unless noted
[20] = tested on: SNB-19 CNS; conditions: 10 µM unless noted

Measured: growth

Cc1cc(Br)c(N)c(Br)c1
inactive: [1] 106% | [2] 84.3% | [3] 96.4% | [4] 93% | [5] 102% | [6] 98.6% | [7] 93.6% | [8] 101% | [9] 110% | [10] 95.6% | [11] 109% | [12] 102% | [13] 99.1% | [14] 98% | [15] 84.1% | [16] 103% | [17] 96.4% | [18] 100%

CCCCc1c(CCC)c(=N)c2ccccc2n1C
inactive: [1] 26.6% | [2] 96.8% | [3] 59.3% | [4] 77.2% | [5] 78% | [6] 97.9% | [7] 59% | [8] 72.2% | [9] 101% | [11] 79.7% | [12] 65.6% | [19] 84.3% | [13] 78.4% | [14] 81% | [15] 75.9% | [16] 49.8% | [17] 60.6%
active: [18] 6.82%

CCCC(c1nnnn1C1CCCCC1)N1CCN(C(=O)c2ccco2)CC1 (centres undefined)
active: [18] 6.95%
inactive: [1] 27.2% | [2] 76.7% | [3] 50.2% | [4] 54.2% | [5] 47.1% | [6] 55.7% | [8] 65.6% | [9] 65.1% | [11] 73.6% | [12] 82.3% | [19] 86.7% | [13] 84.6% | [14] 66.4% | [15] 44.1% | [16] 24.1% | [17] 26.9%

Clc1ccc(-c2nnc(COc3ccc(C4=NNC(c5ccco5)C4)cc3)o2)cc1 (centres undefined)
inactive: [1] 101% | [2] 84.9% | [20] 92.5% | [4] 80.8% | [6] 76.3% | [7] 84.8% | [8] 101% | [9] 106% | [11] 86.5% | [12] 67.3% | [19] 83.4% | [13] 94.9% | [14] 86.4% | [15] 83.8% | [16] 84.7% | [17] 85.5% | [18] 80.7%

O=CCCCC(O)C=O (centres undefined)
inactive: [1] 111% | [2] 97.7% | [20] 106% | [4] 103% | [6] 109% | [7] 97.9% | [8] 111% | [9] 105% | [11] 97.6% | [12] 81.5% | [19] 104% | [13] 103% | [14] 101% | [15] 98.7% | [16] 102% | [17] 94% | [18] 90.5%

O=C(CSc1ncccc1C(=O)O)Nc1ccc(Oc2ccccc2)cc1
inactive: [1] 115% | [2] 88.3% | [20] 106% | [4] 99.8% | [6] 116% | [7] 92.1% | [8] 105% | [9] 106% | [11] 102% | [12] 78.1% | [19] 105% | [13] 107% | [14] 95.8% | [15] 96.7% | [16] 99.6% | [17] 84.6% | [18] 78.2%

CCOC(=O)c1cc2c(n1Cc1cc(OC)cc(OC)c1)-c1oncc1CCC2
inactive: [2] 16.3% | [3] 17.3% | [4] 33.2% | [6] 31.6% | [7] 25.3% | [8] 53.3% | [9] 41.8% | [11] 38.3% | [12] 18.5% | [19] 56.6% | [13] 37.6% | [14] 42.2% | [17] 18%
active: [1] 6.58% | [5] 1.12% | [15] -14.5% | [16] 9.16% | [18] 9.52%

O=C(COc1cc(O)c2c(=O)cc(-c3ccccc3)oc2c1)Nc1ccccc1C(F)(F)F
active: [2] -4.06% | [3] 4.09% | [19] -13.9%
inactive: [1] 70.6% | [4] 64.6% | [6] 77.5% | [7] 52% | [8] 79.1% | [9] 92% | [10] 51.4% | [11] 27.7% | [12] 17.1% | [13] 17.8% | [14] 22.3% | [15] 55.9% | [16] 58.6% | [17] 52.1%

COc1cc(C(=O)Nc2ccc(-c3nc4ccccc4[nH]3)cc2)cc(OC)c1OC
inactive: [1] 14.8% | [2] 42.9% | [3] 25% | [4] 52.5% | [5] 65.7% | [6] 47.2% | [8] 50% | [9] 105% | [11] 45.4% | [12] 49.5% | [19] 60.1% | [13] 61.9% | [14] 55.9% | [15] 37.6% | [16] 36.5% | [17] 41.3% | [18] 10.1%

COC(=O)c1c2c(c(C)[n+]([O-])c1C)C(=O)C=C(NCc1ccc(F)c(F)c1)C2=O
active: [1] 1.02% | [2] -96.7% | [3] -31.9% | [4] 3.37% | [5] -100% | [6] -83.9% | [7] -72.7% | [8] -19.3% | [9] -50.1% | [10] -82.1% | [11] -93.7% | [12] -71.5% | [19] 3.98% | [13] -78.2% | [14] -10.6% | [16] 5.3% | [17] -26.5%
inactive: [18] 10.5%

Cc1ccc(NCCNCC(O)CO)c2c(=O)c3ccccc3sc12 (centres undefined)
active: [1] -61.1% | [3] 9.2% | [5] -81% | [6] -49.9% | [7] -95.2% | [8] 1.81% | [12] -24% | [13] -46.3% | [17] 9.37% | [18] -9.74%
inactive: [2] 44.6% | [4] 13.6% | [9] 75.8% | [10] 43.3% | [11] 19.7% | [14] 39.2% | [15] 43.2% | [16] 22.2%

CCOC(=O)C1(C(=O)OCC)N=C(c2ccccc2)C=C1c1ccccc1
inactive: [1] 76.2% | [2] 81.2% | [3] 83.3% | [4] 83.8% | [5] 90.1% | [6] 82% | [7] 94.9% | [8] 105% | [9] 82.8% | [11] 89.8% | [12] 76% | [19] 112% | [13] 87.7% | [14] 83.1% | [15] 84.4% | [16] 77.5% | [17] 81.1% | [18] 69.7%

COc1ccc(Br)c(/C=C2\SC(=Nc3ccc(O)cc3)NC2=O)c1
inactive: [1] 113% | [2] 72.2% | [20] 85.5% | [5] 90.3% | [6] 89.5% | [7] 91.2% | [8] 101% | [9] 96.2% | [10] 88.7% | [11] 89.7% | [12] 49.8% | [19] 96.4% | [13] 89.7% | [14] 75.8% | [15] 97.6% | [16] 75% | [17] 85.2% | [18] 110%

O=c1oc2ccc(Br)cc2c(=O)n1-c1ccc(I)cc1F
inactive: [1] 40.1% | [10] 12.5%
active: [2] -20.8% | [3] 0.947% | [4] -0.134% | [6] -19.7% | [7] 6% | [8] -2% | [9] -32.6% | [11] -1.37% | [12] 7.32% | [19] 7.64% | [13] 3.46% | [14] -8.71% | [15] -70.2% | [16] 7.41% | [17] -26.3%

COc1ccc(Cn2c(Br)c3c(c2-c2cc(OC)c(OC)c(OC)c2)CCc2sc(NC(=O)c4ccc(OC)cc4)nc2-3)cc1
inactive: [1] 101% | [2] 82.4% | [3] 98.6% | [4] 84.2% | [5] 86.7% | [6] 94.9% | [7] 92.5% | [8] 105% | [9] 96.7% | [11] 85% | [12] 47.4% | [19] 110% | [13] 97.5% | [14] 78% | [15] 86.7% | [16] 79% | [17] 75.7% | [18] 76.2%

O=C(Nc1ccc(Cl)cc1F)c1cc(F)ccc1O
active: [2] -12.4% | [3] -4.4% | [4] 3.1% | [5] -84.4% | [6] -7.35% | [7] 9.69% | [8] 7.52% | [9] -29.8% | [10] 8.76% | [11] 3.23% | [12] 5.66% | [13] 3.61% | [14] -14.3% | [15] -55.6% | [16] 8.63% | [17] -13.3%
inactive: [1] 10.3% | [19] 14%

CC1=C(C(=O)OCC2CCN(C(=O)OC(C)(C)C)CC2)[C@H](c2cccc(Br)c2)C2=C(CC(C)(C)CC2=O)N1
active: [5] -32.8% | [17] 4.54%
inactive: [1] 16.7% | [2] 47.8% | [3] 30% | [4] 17.5% | [6] 36.1% | [7] 17.5% | [8] 50.1% | [9] 61.1% | [10] 49.4% | [11] 31.2% | [12] 31.2% | [19] 38.9% | [13] 27.9% | [14] 26.6% | [15] 49.5% | [16] 17.9%
